Measured values reported in PubChem BioAssay AID1259343 (VanderVen Lab, College of Veterinary Medicine, Cornell …, 2017).
Screen size: about 6,200 compounds; about 2,900 (47%) were called active. Cut-off read from the data, not from the text of the source: active = inhibition above about 50%; inactive = the rest. So high a share suggests a set chosen from earlier hits. The list shows a part of the results.

Experiment: Mycobacterium tuberculosis growth inhibition, primary screen (AID 1259343)
Conditions: inhibition: at 10 µM, hits give high values; outcome: 10 uM

| Structure (SMILES) | inhibition |
| --- | --- |
| O=C(Nc1nc(-c2ccc(Cl)cc2)cs1)C1CC(=O)N(C2CC2)C1 (centres undefined) | 21.7% (inactive) |
| O=C(NCCc1ccc(Br)s1)C1CCC1 | -26.3% (inactive) |
| O=C(Nc1nnc(C2=COCCO2)o1)c1cc(Cl)cc(Cl)c1 | 93.4% (active) |
| c1ccc(C2=NN(c3ccccc3)CC2)cc1 | -38.3% (inactive) |
| Fc1cccc2sc(Nc3nnc(-c4cccs4)o3)nc12 | 101% (active) |
| COc1ccc(S(=O)(=O)NCCC(C)C)cc1 | 3.91% (inactive) |
| C/C=C/C(=O)Nc1cc(C)nn1-c1nc(C)cc(=O)[nH]1 | 101% (active) |
| CCn1ncc(CN2CCCC(C(=O)Nc3cccc(-c4cc5ccccc5[nH]4)c3)C2)c1C (centres undefined) | 24.9% (inactive) |
| O=C(O)C1Nc2ccc3ccccc3c2C2C=CCC12 (centres undefined) | 16.2% (inactive) |
| O=C(CCl)N1CCCc2cc([N+](=O)[O-])ccc21 | 102% (active) |
| Cc1cccc2c3c(ccc12)C1=C(C(=O)C3=O)C(C)CO1 (centres undefined) | 82.3% (active) |
| O=C1C(=Cc2cccs2)CCC1=Cc1cccs1 | 103% (active) |
| CCN1CCc2c(sc3nc(C4CCCCC4)nc(N4CCNCC4)c23)C1 | 50.1% (active) |
| CC(C)(C)c1nc2sc3c(c2c(=O)o1)CCCC3 | 25.7% (inactive) |
| COCc1ccc(CN2CCCC(C(=O)Nc3ccc(-c4cscn4)cc3)C2)o1 (centres undefined) | 29% (inactive) |
| N#Cc1cccc(COc2ccc(NC(=O)C3CCCO3)cc2F)c1 (centres undefined) | 91.9% (active) |
| CCCC(C)c1nnc(NC(=O)c2cnc(-c3ccccn3)nc2)s1 (centres undefined) | -2.11% (inactive) |
| COc1ccc2c(C)nc(N=C(N)N)nc2c1 | 38.5% (inactive) |
| COc1ccc(C(=O)Nc2cnn(C(C)(C)C)c2)c(O)c1 | -6.01% (inactive) |
| CCNC(=O)NC(=O)CSc1nnc(Nc2ccc(C(C)C)cc2)s1 | 85% (active) |
| Cc1cc(=O)[nH]c2sc(C(=O)Nc3ccc(Br)cc3)c(N)c12 | 79.5% (active) |
| Clc1ccc(CSc2nnc(-c3ccco3)o2)cc1Cl | 88% (active) |

| Structure (SMILES) | inhibition |
| --- | --- |
| COc1ccccc1-c1noc(CSc2nnc(-c3ccc4c(c3)OCO4)o2)n1 | 99% (active) |
| CC(NC(=O)COC(=O)c1ccccc1O)c1cccs1 (centres undefined) | 88.8% (active) |
| Cc1cc(C(C)(C)CC(C)(C)C)ccc1OCCOCC[N+](C)(C)Cc1ccccc1 | 87.5% (active) |
| CC(C)(Cc1ccc2ccccc2c1)NC[C@@H](O)COc1cccc(Cl)c1C#N | 87.4% (active) |
| CCCc1cc(=O)[nH]c(-n2nc(C)cc2NC(=O)/C=C/c2ccc(OC)c(OC)c2)n1 | 102% (active) |
| CCCc1cc(N2CCCC2)n2nc3nc(C)cc(C)c3c2n1 | 22% (inactive) |
| COc1cccc(OCCCOc2ccc(/C=C3\C(=N)N4N=CSC4=NC3=O)cc2)c1 | 88.5% (active) |
| O=C(NC(=S)NCc1ccccc1)C1CCCCC1 | -4.74% (inactive) |
| CCOC(=O)CSc1nnc(CNc2ccc(C)c(Cl)c2)n1C | 94.2% (active) |
| CC(C)CSc1ncnc2c1cnn2-c1ccccc1 | 59.5% (active) |
| Cc1ccc(-c2n[nH]c(=S)n2N=Cc2ccccc2)cc1 | 55.7% (active) |
| CCN(CC)c1ccc(N2C(=O)CNC2=S)cc1 | 54.3% (active) |
| COc1ccc(-c2c(O)c3c(OC)c4c(cc3oc2=O)OC(C)(C)C=C4)cc1 | 63.3% (active) |
| CC1SC(=S)NN1c1ccccc1 (centres undefined) | 92.6% (active) |
| CC(C)CNC(=O)C(=O)NCCCc1ccc(N(C)C)cc1 | 33% (inactive) |
| Cc1ccc(Sc2ccccc2N2CCNCC2)c(C)c1 | 83.7% (active) |
| Cc1cnc(NC(=O)CCc2nc(C(C)(C)C)no2)s1 | -2.31% (inactive) |
| Cc1cccc(Cn2nc(-c3ccc(Br)cc3)ccc2=O)c1 | 24.7% (inactive) |
| Fc1ccccc1-c1nc(-c2ccc(Br)o2)no1 | 28.8% (inactive) |
| c1ccc(CC(Cc2ccccc2)=NNc2nncc3ccccc23)cc1 | 9.04% (inactive) |
| CCOC(=O)c1nn(-c2cccc(C)c2)c(=O)c2c(N)scc12 | 89.5% (active) |
| Cc1cc(Oc2ccc3c(C4CC4)noc3n2)ccc1F | 58.7% (active) |

| Structure (SMILES) | inhibition |
| --- | --- |
| O=c1c(Cl)c(NCC2CCC2)cnn1-c1ccc(Cl)cc1 | 58% (active) |
| Cc1ccc(-c2nc(N3CCN(CCO)CC3)ncc2-c2ccccc2C)cc1 | -0.32% (inactive) |
| Cc1ccccc1C1c2ccsc2CCN1C(C)C(=O)N1CCCN(S(=O)(=O)c2ccc(C(C)(C)C)cc2)CC1 (centres undefined) | 77.4% (active) |
| Cc1[nH]c2ccccc2c1N=Nc1ccc(SC(F)F)cc1 | 58.3% (active) |
| OCC1O[C@H]([S-])[C@@H](O)C(O)[C@@H]1O.[Au+] (some centres undefined) | 5.4% (inactive) |
| CCc1ccc(NC(=O)COC(=O)c2cc(C(C)=O)n3ccccc23)cc1 | 65% (active) |
| O=[N+]([O-])c1ccc(CON=Cc2ccc(Cl)cc2Cl)cc1 | -5.39% (inactive) |
| N#Cc1c(N=CN2CCCCCC2)sc2c1CCCC2 | 99% (active) |
| C=CCN=c1scc(-c2ccccc2F)n1N=Cc1ccc2c(c1)OCCO2 | 9.72% (inactive) |
| CN(CC1COc2ccccc2O1)C(=O)CCl (centres undefined) | -21.8% (inactive) |
| CCOc1cc(S(=O)(=O)N2CCCCC2CC)ccc1Br (centres undefined) | -6.56% (inactive) |
| CCCCOc1ccc(C(=O)Nc2cc(C)nn2-c2nc(CCC)cc(=O)[nH]2)cc1 | 101% (active) |
| O=c1[nH]c(=S)ccn1-c1nc(-c2ccccc2)sc1-c1ccccc1 | 21.2% (inactive) |
| COCCn1c(O)c(C=NNC(=O)c2cc(Cl)ccc2O)c(=O)[nH]c1=S | 45.1% (inactive) |
| COCCN=c1scc(-c2ccc(OC(F)F)cc2)n1N=Cc1ccc(OC)cc1 | 63.2% (active) |
| Cc1ccc(NC(=O)c2cnc3cc(C(=O)N(C)C)n(C)c3c2)cc1Cl | 84.7% (active) |
| O=c1cc(CNc2cccc(F)c2)nc2sc3c(n12)CCCC3 | 30.1% (inactive) |
| CC(C)CSc1nnc(SCC(=O)Nc2ccc(C#N)cc2)s1 | -25.3% (inactive) |
| Cc1ccc(C(O)c2ncc(-c3ccc(Cl)cc3)[nH]2)cc1 (centres undefined) | 36.3% (inactive) |
| Cc1cccc(NC(=O)c2n[nH]c([N+](=O)[O-])c2Br)c1C | 86.8% (active) |
| N#Cc1ncn(CC(=O)Nc2ccc(OC(F)F)c(Cl)c2)n1 | 73.2% (active) |
| Cc1cc(-c2nc3cccnc3s2)ccc1NS(=O)(=O)c1ccc(F)cc1F | 74.7% (active) |

| Structure (SMILES) | inhibition |
| --- | --- |
| CCCCOc1c(I)cc(CNCCN(C)C)cc1OCC | -1.94% (inactive) |
| COc1ccc2c(Cl)c(C(=O)n3cnc4ccccc43)sc2c1 | 94.7% (active) |
| Oc1ccc(N2CCN(Cc3nc(-c4ccc(C(F)(F)F)cc4)no3)CC2)cc1 | 72.1% (active) |
| Cc1ccc(C(C)CCN2CCC(C(=O)Nc3ccc(-n4cccn4)cc3)CC2)o1 (centres undefined) | 81.8% (active) |
| CCc1cc(=O)[nH]c(-n2nc(C)cc2NC(=O)c2cc(=O)c3ccccc3o2)n1 | 34.9% (inactive) |
| CC(C)C(=O)NC(=S)Nc1nc2ccc(Cl)cc2s1 | 13.7% (inactive) |
| CCCCS(=O)(=O)NCC1CCCCC1 | 25.9% (inactive) |
| O=C(NCc1ccccc1F)C(C1CCCC1)N1CCN(C(=O)c2ccc(C(F)(F)F)cc2)CC1 (centres undefined) | -35.5% (inactive) |
| O=C(NCc1cccc(-c2ncc(-c3ccc(F)cc3)[nH]2)c1)c1cccs1 | 22.9% (inactive) |
| CC(C)C(C)CNC(=O)N1CCN(c2ccc(Cl)cn2)CC1 (centres undefined) | 63.1% (active) |
| N#Cc1c(SCc2ccccc2)n[nH]c1-c1cccs1 | 37.8% (inactive) |
| CC(C)(C)C1CCc2sc(C(=O)O)cc2C1 (centres undefined) | -46.9% (inactive) |
| O=C(NCC1CCCO1)c1ccc(Br)o1 (centres undefined) | 83.8% (active) |
| CNC(Cc1ccc(Br)cc1)Cc1ccc(Br)cc1 | 68.1% (active) |
| COc1cc(C)ccc1S(=O)(=O)NC(=O)C1(C)CCN1C(=O)Cc1ccc(Cl)cc1Cl (centres undefined) | 47.9% (inactive) |
| Cc1c(C(=O)NCc2ccccc2C(F)(F)F)sc(=O)n1Cc1ccccc1F | 21% (inactive) |
| CCCC(C)(C)NC(=O)c1nnn(-c2ccc(F)cc2)c1C | 16.4% (inactive) |
| Cc1oc(=O)oc1CN1CCN(c2cc3c(cc2F)c(=O)c(C(=O)O)c2n3C(C)S2)CC1 (centres undefined) | 96.9% (active) |
| COC(=O)COc1cc(Cl)c(Cl)cc1Cl | 77.4% (active) |
| COc1cccc(-c2cnnc(N3CCC(c4ccccc4F)C3)n2)c1 (centres undefined) | 41.2% (inactive) |
| O=C(Nc1ccc(C(F)(F)F)cc1Cl)c1cc([N+](=O)[O-])[nH]n1 | 102% (active) |
| CC(NS(=O)(=O)c1ccccc1C#N)c1ccc(-n2ccnc2)cc1 (centres undefined) | -48.9% (inactive) |

| Structure (SMILES) | inhibition |
| --- | --- |
| C(=NNc1ccccc1)c1cnn(-c2ccccc2)c1 | 94.4% (active) |
| Fc1ccccc1Cc1noc(CN2CCN(c3cccc(C(F)(F)F)c3)CC2)n1 | 34.2% (inactive) |
| N#Cc1c(F)cccc1Oc1ccc(C(=O)O)cc1 | 39.2% (inactive) |
| CCOc1ccc(NC(=O)N2CCC(Cc3ccc4c(c3)OCO4)CC2)cc1 | 64% (active) |
| Clc1cccc(-c2ccc3nnc(Cl)nc3c2)c1 | 101% (active) |
| Cc1[nH]n2c(=O)cc(C(C)(C)C)nc2c1-c1ccc(Cl)cc1 | 101% (active) |
| O=c1[nH]c(=S)[nH]nc1-c1ccc2c(c1)OCCO2 | 36.5% (inactive) |
| COc1ccc(-c2noc(CN3CCC(c4nc5ccccc5o4)CC3)n2)cc1 | 81.3% (active) |
| Cc1cc(NC(=O)c2cccc(F)c2)n(-c2nc3c(c(=O)[nH]2)CCC3)n1 | 101% (active) |
| CC(Sc1n[nH]c(-c2cccs2)n1)c1ccc(F)cc1F (centres undefined) | 10.1% (inactive) |
| Cc1ccn2c(=O)nc(SCc3ccc(Cl)cc3Cl)nc2c1 | 31.1% (inactive) |
| O=C(Nc1ccccc1-c1cn2c(CN3CCNCC3)csc2n1)c1cnc2ccccc2n1 | 74.8% (active) |
| COc1ccc(C)cc1-c1csc(NC(=O)C(C)C)n1 | 11.6% (inactive) |
| FC(F)(F)c1cccc(Cc2noc(CN3CCC(OCc4ccccn4)CC3)n2)c1 | 32% (inactive) |
| CN(CCCCCCCCCCN(C)C(=O)Oc1cccc([N+](C)(C)C)c1)C(=O)Oc1cccc([N+](C)(C)C)c1 | 49.3% (inactive) |
| Cc1cc(C)nc(NN=Cc2cc(Br)cc(Br)c2O)n1 | 102% (active) |
| CC(=O)c1ccc(OC(=O)COc2cccc(OCCC(C)C)c2)cc1 | 67.6% (active) |
| O=C(Cc1cccc(F)c1)NCc1ccc(Cl)s1 | 64.5% (active) |
| Cc1cc(NC(=O)COC(=O)c2ccoc2)ccc1Br | 68.6% (active) |
| N#Cc1ccc(CSc2ncccn2)cc1 | -28.1% (inactive) |
| O=S(=O)(NCCc1cccc(Cl)c1)N1CCCCCC1 | 21.7% (inactive) |
